Prx2 Sm inh – inhibitors of Schistosoma mansoni peroxiredoxin 2 | S. mansoni Prx2 activity coupled to TGR/GSH (TGR is thioredoxin glutathione reductase), NADPH fluorescence loss, qHTS | Potency, µM | 0.07% of 65,000 active
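Coupled assay in which S. mansoni TGR passes NADPH reducing equivalents via glutathione to Prx2, which reduces H2O2. Compounds were preincubated 15 min at room temperature with 25 nM TGR/50 nM Prx2 mix. Kinetic NADPH fluorescence loss (ex 365/em 450 nm) was monitored.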
AmpC inh no det – blocks E. coli AmpC beta-lactamase in absence of detergent | P00811 | AmpC nitrocefin hydrolysis, absorbance 480 nm, no detergent | AID 585 | Potency, µM (highest dose often 28.7 µM), for the others: at the top dose activity change, negative = inhibition | 1.8% of 71,000 active; note: % of control where 0% means no effect
Target sequence (P00811 whole entry, looked up): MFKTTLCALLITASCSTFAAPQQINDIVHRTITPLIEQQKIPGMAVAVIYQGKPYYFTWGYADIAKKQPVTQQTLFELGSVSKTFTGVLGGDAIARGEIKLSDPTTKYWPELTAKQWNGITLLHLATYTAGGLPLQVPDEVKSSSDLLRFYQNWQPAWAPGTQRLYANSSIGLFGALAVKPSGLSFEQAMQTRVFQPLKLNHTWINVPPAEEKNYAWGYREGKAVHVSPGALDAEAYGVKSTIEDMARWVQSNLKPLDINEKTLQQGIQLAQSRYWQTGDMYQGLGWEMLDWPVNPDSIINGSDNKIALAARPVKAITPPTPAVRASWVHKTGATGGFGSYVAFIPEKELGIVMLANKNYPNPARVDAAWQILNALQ
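AmpC in 20 mM phosphate buffer pH 7.0 was preincubated 15 min at room temperature with compounds. Nitrocefin (800 uM stock) was then added and hydrolysis followed at 480 nm every 20 s for 4 min.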
AmpC det inh – blocks E. coli AmpC beta-lactamase in presence of detergent; P00811; purified AmpC, nitrocefin hydrolysis with detergent; Potency, µM (titrated, usually from 28.7 µM), for the others: at the top dose activity change, negative = inhibition; 0.09% of 71,000 active; AID 584; active = well fitted curve in the direction sought with a large enough effect; inconclusive = small, poorly fitted or top-dose-only effect; note: % is set by controls: 0 for no effect and ±100 for the full control effect
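E. coli AmpC (5.3 nM) in 20 mM phosphate pH 7.0 with 0.01% Triton X-100, preincubated 15 min RT with compound; nitrocefin (2 uL of 800 uM stock) hydrolysis followed by 480 nm absorbance every 20 s over 4 min.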
Anthrax LT inh – anthrax lethal toxin internalization inhibition | Cells, anthrax lethal toxin internalization, FRET ratio (460/530) | Potency, µM (highest dose often 40 µM), without a hit: at the highest dose activity change, negative = inhibition, hits mostly inhibitors | 0.67% of 70,000 active | AID 912; note: % is set by controls: 0 for no effect and ±100 for the full control effect; nearly all actives have a fitted effect of over 50% in size
Numbers without * were called inactive; [ ] = dose if it differs, or a comment. Hits are enriched below; roughly 2.6% of the tested compounds scored in any of these assays. Unless noted, calls come from the whole dose curve. Potency is the fitted concentration of half-maximal effect.

Results for Cn1cc(-c2nc3cnc(N4CCNCC4)nc3n(Cc3ccc(F)cc3)c2=O)c2ccccc21 ?
Prx2 Sm inh: >11.4; AmpC inh no det: 48.8%; AmpC det inh: -5.8%; Anthrax LT inh: inconclusive

Results for CC(=O)[C@H]1CC[C@@H]2[C@]1(C)CC=C1[C@]23C=C[C@]2(C[C@H](O)CC[C@@]12C)[C@H](C(=O)O)[C@@H]3C(=O)O ?
Prx2 Sm inh: >57; AmpC inh no det: 1.1%[5.75 µM]; AmpC det inh: -5.4%[5.75 µM]; Anthrax LT inh: -3.6%[8 µM]

What do the screens show for `O=C(O)c1ccc2cc(-c3ccc(O)c(C45CC6CC(CC(C6)C4)C5)c3)ccc2c1`?
Anthrax LT inh: 10µM*

How did CC1(C(=O)NC2CCCCC2)CCC(=O)N1Cc1cccnc1 (centres undefined) do in these assays?
Prx2 Sm inh: >57; AmpC inh no det: 3.98µM*[single pt active]; AmpC det inh: 11.3%; Anthrax LT inh: 1.6%

How did CCCNC(=O)CS(=O)Cc1nc(-c2ccccc2C)oc1C (centres undefined) do in these assays?
Prx2 Sm inh: >57; AmpC inh no det: 3.98µM*[single pt active]; AmpC det inh: 12.8%; Anthrax LT inh: inconclusive

Results for CCOC(=O)c1ccc(NC(=O)c2ccc(C)c(S(=O)(=O)N3CCOCC3)c2)cc1 ?
Prx2 Sm inh: inconclusive; AmpC inh no det: 79.9%; AmpC det inh: -0.7%; Anthrax LT inh: 12.6µM*

Results for N=C(N)SCc1nc(-c2ccc(Cl)cc2)no1 ?
Prx2 Sm inh: >57; AmpC inh no det: -0.1%[5.75 µM]; AmpC det inh: -3.5%[5.75 µM]; Anthrax LT inh: -4.2%[8 µM]

Results for O=C(Nc1ccccc1)N1CC[C@@]2(CCCN(C(=O)c3cccc(F)c3)C2)C1 ?
Prx2 Sm inh: >57; AmpC inh no det: 27.3%; AmpC det inh: -1.3%; Anthrax LT inh: 16.4%

How did Cc1onc(-c2c(F)cccc2Cl)c1C(=O)N[C@H]1C(=O)N2[C@H]1SC(C)(C)[C@H]2C(=O)O do in these assays?
Prx2 Sm inh: >25.6; AmpC inh no det: 0.00158µM*; AmpC det inh: 0.002µM*; Anthrax LT inh: 3.6%[3.58 µM]

What do the screens show for `CCOC(=O)c1c(NC(=O)c2ccc(Br)o2)sc(C)c1CC`?
AmpC inh no det: 8.5%; AmpC det inh: 6.1%; Anthrax LT inh: 5.01µM*

What do the screens show for `CCCC[C@@H]1C[C@H]1C(NC(=O)c1cccs1)c1ccc(Cl)cc1` (some centres undefined)?
Prx2 Sm inh: >57; AmpC inh no det: -24.6%; AmpC det inh: 1.9%; Anthrax LT inh: inconclusive

What do the screens show for `C#CCCCO/N=C1/C[C@@H](O)[C@@H](O)[C@@H]2[C@@H]3C(=O)N(Cc4ccccc4)C(=O)[C@H]3CC[C@@H]12`?
Anthrax LT inh: -1.4%[8 µM]

Results for Nc1nc(-c2ccc3ccccc3c2)cc(-c2cc(-c3ccc4ccccc4c3)nc(N)n2)n1 ?
Prx2 Sm inh: >57; AmpC inh no det: -5.4%[5.75 µM]; AmpC det inh: -4.5%[5.75 µM]; Anthrax LT inh: -3.2%[8 µM]

What do the screens show for `COc1cc2nncc(SCc3ccc(Cl)c(Cl)c3)c2cc1OC`?
Prx2 Sm inh: >57; AmpC inh no det: 4.0%[5.75 µM]; AmpC det inh: -0.4%[5.75 µM]; Anthrax LT inh: -2.4%[8 µM]

What do the screens show for `CCC(=O)N1CCc2cc(S(=O)(=O)NC(Cc3ccccc3)C(=O)NC3CCCC3)ccc21` (centres undefined)?
Prx2 Sm inh: >57; AmpC inh no det: 17.8%; AmpC det inh: -3.4%; Anthrax LT inh: 5.5%

What do the screens show for `CCN1CCN(C(=O)N[C@H](C(=O)N[C@@H]2C(=O)N3[C@@H]2SC(C)(C)[C@@H]3C(=O)O)c2ccccc2)C(=O)C1=O`?
Prx2 Sm inh: >57; AmpC inh no det: inconclusive; AmpC det inh: inconclusive; Anthrax LT inh: -0.8%[3.58 µM]

What do the screens show for `COCCn1c(=O)c(-c2ccc(Cl)cc2)nc2cncnc21`?
Prx2 Sm inh: >57; AmpC inh no det: 39.7%; AmpC det inh: 0.1%; Anthrax LT inh: inconclusive

What do the screens show for `NC(=O)c1cc(-c2ccccc2)nc(N2CCOCC2)n1`?
AmpC inh no det: inconclusive; AmpC det inh: 24.4%; Anthrax LT inh: -12.4%

Results for CCOc1ccc(OCC)c(S(=O)(=O)NCc2ccc3c(c2)OCO3)c1 ?
Prx2 Sm inh: >57; AmpC inh no det: 3.98µM*[single pt active]; AmpC det inh: 14.4%; Anthrax LT inh: -10.8%

What do the screens show for `Cc1nc2ccccc2c2oc(C(=O)NCCN3CCCCC3C)cc12` (centres undefined)?
Prx2 Sm inh: >57; AmpC inh no det: 4.2%; AmpC det inh: 1.3%; Anthrax LT inh: 7.94µM*

Results for Cc1ccc2nc(NC(=O)C3CCCN(S(=O)(=O)c4cnc[nH]4)C3)sc2c1 (centres undefined) ?
Prx2 Sm inh: >57; AmpC inh no det: 2.3%; AmpC det inh: 3.1%; Anthrax LT inh: inconclusive

How did O=C(O)C[C@@H](C(=O)O)c1ccccc1[N+](=O)[O-] do in these assays?
Prx2 Sm inh: >57; AmpC inh no det: 5.9%[5.75 µM]; AmpC det inh: -6.0%[5.75 µM]; Anthrax LT inh: inconclusive

What do the screens show for `CO[C@H]1COC(=O)[C@H]2CCCN2C(=O)[C@@H](C)COC(=O)C/C=C\[C@@H]1C`?
Anthrax LT inh: -7.7%[1.6 µM]

Results for O=C(Cn1c(=O)sc2ccccc21)Nc1ccc(S(=O)(=O)N2CCCCC2)cc1 ?
Prx2 Sm inh: >57; AmpC inh no det: 6.31µM*; AmpC det inh: -4.5%; Anthrax LT inh: -1.7%

How did COC(=O)CSCc1nc2ccccc2[nH]c1=O do in these assays?
Prx2 Sm inh: >57; AmpC inh no det: 3.98µM*[single pt active]; AmpC det inh: 22.1%; Anthrax LT inh: 5.6%

What do the screens show for `Cc1cccc(C2CC(c3ccc(F)cc3)Nc3nc(N)nn32)c1` (centres undefined)?
Prx2 Sm inh: >57; AmpC inh no det: 3.98µM*[single pt active]; AmpC det inh: 10.5%; Anthrax LT inh: 7.8%

How did COc1cccc(Cn2c(=O)c(CCc3ccccc3)nc3cncnc32)c1 do in these assays?
Prx2 Sm inh: >57; AmpC inh no det: 23.0%; AmpC det inh: 0.9%; Anthrax LT inh: -14.5%

Results for Cc1onc(-c2c(F)cccc2Cl)c1C(=O)N[C@@H]1C(=O)N2[C@H]1SC(C)(C)[C@H]2C(=O)O ?
Prx2 Sm inh: >57; AmpC inh no det: 0.0251µM*; AmpC det inh: 0.0398µM*; Anthrax LT inh: inconclusive

What do the screens show for `S=C(Nc1ccccc1)Nc1ccccc1C#Cc1ccccc1`?
Prx2 Sm inh: >11.4; AmpC inh no det: 5.01µM*; AmpC det inh: -0.3%; Anthrax LT inh: inconclusive

What do the screens show for `O=C(Nc1nccs1)C1CCN(S(=O)(=O)c2cccnc2)CC1`?
Prx2 Sm inh: >57; AmpC inh no det: -6.5%; AmpC det inh: 9.5%; Anthrax LT inh: 0.5%

Results for CCCCN(CC)CCNc1c(NC2CCN(C(=O)OCC)CC2)c(=O)c1=O ?
Prx2 Sm inh: >57; AmpC inh no det: 3.98µM*[single pt active]; AmpC det inh: 13.7%; Anthrax LT inh: -16.1%

Results for COc1ccc(C(=O)NCC(=O)NC2=NCCS2)cc1 ?
Prx2 Sm inh: >57; AmpC inh no det: 3.98µM*[single pt active]; AmpC det inh: 13.2%; Anthrax LT inh: 3.5%

Compound activity: PubChem BioAssay, National Center for Advancing Translational Sciences (NCATS)
